Assay [1] is described as follows: NCI Yeast Anticancer Drug Screen. Data for the rad50 strain (AID 155).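 Also: 0% = growth of vehicle-only cultures of the same strain.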 The conditions noted are these: S. cerevisiae rad50 strain growth inhibition, stronger effect = higher value. Put shortly: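 Readout: growth inhibition relative to vehicle-treated cultures. Compound exposure was carried out in a genetically defined yeast strain deficient in DNA damage repair.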
The nature of assay [2]: NCI Yeast Anticancer Drug Screen. Data for the mec2-1 strain (AID 157). As to conditions: S. cerevisiae mec2-1 strain, stronger effect = higher value. Put shortly:
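Mutant yeast (mec2-1) grown with compound; growth inhibition relative to vehicle control reported.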

A short description of assay [3]: NCI Yeast Anticancer Drug Screen. Data for the sgs1 mgt1 strain (AID 161).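 Also: 0% = growth of cultures given vehicle only.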 As to conditions: S. cerevisiae sgs1 mgt1 strain, stronger effect = higher value. Put shortly: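 Growth of a repair-deficient yeast mutant was monitored after compound treatment and expressed as inhibition relative to vehicle-treated cultures.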
Assay [4] in a line: NCI Yeast Anticancer Drug Screen. Data for the cln2 rad14 strain (AID 165).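 Also: 0% = growth equal to vehicle treated cultures.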 The conditions noted are these: S. cerevisiae cln2 rad14 strain, stronger effect = higher value. The method, boiled down: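 Readout is yeast growth inhibition versus vehicle-treated controls, using a strain with cln2 and rad14 alterations exposed to compound.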
A short description of assay [5]: NCI Yeast Anticancer Drug Screen. Data for the bub3 strain (AID 167). As to conditions: S. cerevisiae bub3 mutant strain, stronger effect = higher value. Put shortly:
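Readout: yeast growth inhibition, expressed relative to vehicle-only wells. The test organism is a mutant strain from a panel with lesions in DNA repair or checkpoint genes.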

Assay [6] in a line: NCI Yeast Anticancer Drug Screen. Data for the mlh1 rad18 strain (AID 175). The conditions noted are these: S. cerevisiae mlh1 rad18 strain growth inhibition, stronger effect = higher value. The method, boiled down:
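Genetically defined yeast (DNA repair-deficient) exposed to compounds; growth inhibition determined relative to vehicle.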

Where [7] appears, read: at 5.0 µM (retest, dose inferred, filed as 0.5).
Where [8] appears, read: at 50.0 µM (retest, dose inferred, filed as 5.0).

This is part of a sample that, as a whole, favours compounds with a hit. Of some 79,000 tested, about 15% had one in any assay. A number with no mark means an inactive call. Activity calls are given as the source filed them. Rule as the data show it: active = growth inhibition above about 70%; inactive = the rest.

Consider `CCOC(=O)c1c(Cl)c(CC)c(N=[N+]=[N-])n2c1nc1ccccc12`, for which the growth inhibition in assay [1] (setting [7]) was 8%; in assay [1] (setting [8]), 73% (active); in assay [1] (at 50.0 µM) it was 58.9%; in assay [2] (setting [7]), 8%; in assay [2] (setting [8]) it was 79% (active); in assay [2] (at 50.0 µM), 56.9%. Moreover, the growth inhibition in assay [3] (setting [7]) is 10%; in assay [3] (setting [8]), 73% (active); in assay [3] (at 50.0 µM), 60.1%; in assay [4] (setting [7]), 0%; in assay [4] (setting [8]), 63%; in assay [4] (at 50.0 µM) it was 69.6%. Further, the growth inhibition in assay [5] (setting [7]) was 1%; in assay [5] (setting [8]), 74% (active); in assay [5] (at 50.0 µM), 55%; in assay [6] (setting [7]), 9%; in assay [6] (setting [8]), 80% (active); in assay [6] (at 50.0 µM) it was 64.6%.
As for `O=C(O)C(Br)C(Br)c1ccccc1[N+](=O)[O-]` (stereo not given), the growth inhibition in assay [1] (setting [7]) was 15%; in assay [1] (setting [8]) it was 81% (active); in assay [1] (at 50.0 µM) it was 96.5% (active); in assay [2] (setting [7]) it was 8%; in assay [2] (setting [8]), 60%; in assay [2] (at 50.0 µM), 89% (active). Also, the growth inhibition in assay [3] (setting [7]) was 20%; in assay [3] (setting [8]), 79% (active); in assay [3] (at 50.0 µM), 95% (active); in assay [4] (setting [7]), 21%; in assay [4] (setting [8]), 72% (active); in assay [4] (at 50.0 µM), 77.2% (active). Moreover, the growth inhibition in assay [5] (setting [7]) is 3%; in assay [5] (setting [8]), 79% (active); in assay [5] (at 50.0 µM), 96% (active); in assay [6] (setting [7]) it was 11%; in assay [6] (setting [8]), 85% (active); in assay [6] (at 50.0 µM), 92% (active).
In the case of `CC(NNC(=S)N(C)C1CCCCC1)c1cc2ccccc2cn1` (stereo not given), the growth inhibition in assay [1] (setting [7]) was 48%; in assay [1] (setting [8]), 92% (active); in assay [1] (at 50.0 µM), 86.8% (active); in assay [2] (setting [7]), 55%; in assay [2] (setting [8]), 94% (active); in assay [2] (at 50.0 µM) it was 75.3% (active). Further, the growth inhibition in assay [3] (setting [7]) was 97% (active); in assay [3] (setting [8]), 94% (active); in assay [3] (at 50.0 µM), 85.5% (active); in assay [4] (setting [7]), 94% (active); in assay [4] (setting [8]), 92% (active); in assay [4] (at 50.0 µM), 79.8% (active). Also, the growth inhibition was 94% (active) in assay [5] (setting [7]); 95% (active) in assay [5] (setting [8]); 84% (active) in assay [5] (at 50.0 µM); 51% in assay [6] (setting [7]); 93% (active) in assay [6] (setting [8]); 83% (active) in assay [6] (at 50.0 µM).
Take `Cc1c(N)cccc1[N+](=O)[O-]`: the growth inhibition in assay [1] (setting [7]) was 2%; in assay [1] (setting [8]) it was 8%; in assay [1] (at 50.0 µM), 97.8% (active); in assay [2] (setting [7]) it was -6%; in assay [2] (setting [8]), 6%; in assay [2] (at 50.0 µM), 98.6% (active). For the same molecule, the growth inhibition in assay [3] (setting [7]) was -3%; in assay [3] (setting [8]) it was -1%; in assay [3] (at 50.0 µM) it was 97.4% (active); in assay [4] (setting [7]) it was -1%; in assay [4] (setting [8]) it was 7%; in assay [4] (at 50.0 µM) it was 95.5% (active). Moreover, the growth inhibition in assay [5] (setting [7]) was 3%; in assay [5] (setting [8]) it was 15%; in assay [5] (at 50.0 µM), 98.2% (active); in assay [6] (setting [7]), 0%; in assay [6] (setting [8]) it was 2%; in assay [6] (at 50.0 µM) it was 98.5% (active).
For the molecule `CSC(=S)N/N=C(\C)c1nccnc1C`, the growth inhibition was 5% in assay [1] (setting [7]); 98% (active) in assay [1] (setting [8]); 98.7% (active) in assay [1] (at 50.0 µM); 7% in assay [2] (setting [7]); 99% (active) in assay [2] (setting [8]); 98.9% (active) in assay [2] (at 50.0 µM). The growth inhibition was 3% in assay [3] (setting [7]); 98% (active) in assay [3] (setting [8]); 98.7% (active) in assay [3] (at 50.0 µM); -10% in assay [4] (setting [7]); 97% (active) in assay [4] (setting [8]); 98% (active) in assay [4] (at 50.0 µM). For the same molecule, the growth inhibition in assay [5] (setting [7]) was 21%; in assay [5] (setting [8]) it was 98% (active); in assay [5] (at 50.0 µM), 99% (active); in assay [6] (setting [7]) it was 5%; in assay [6] (setting [8]) it was 98% (active); in assay [6] (at 50.0 µM) it was 98.9% (active).
Take `Nc1nnc(-c2cc([N+](=O)[O-])cc([N+](=O)[O-])c2)o1`: the growth inhibition in assay [1] (setting [7]) is -16%; in assay [1] (setting [8]), -2%; in assay [1] (at 50.0 µM), 22.8%; in assay [2] (setting [7]), -4%; in assay [2] (setting [8]), -5%; in assay [2] (at 50.0 µM) it was 14.6%. Also, the growth inhibition in assay [3] (setting [7]) is -1%; in assay [3] (setting [8]), 14%; in assay [3] (at 50.0 µM), 15.1%; in assay [4] (setting [7]), 6%; in assay [4] (setting [8]), 20%; in assay [4] (at 50.0 µM) it was -20.2%. Further, the growth inhibition in assay [5] (setting [7]) was 3%; in assay [5] (setting [8]) it was 7%; in assay [5] (at 50.0 µM), -19.2%; in assay [6] (setting [7]), -21%; in assay [6] (setting [8]) it was 3%; in assay [6] (at 50.0 µM), 31.9%.
With `CSC(SC)=C(C#N)C(=O)Nc1ccc(C)cc1`, the growth inhibition was 25% in assay [1] (setting [7]); 47% in assay [1] (setting [8]); 40.5% in assay [1] (at 50.0 µM); 10% in assay [2] (setting [7]); 53% in assay [2] (setting [8]); 77.3% (active) in assay [2] (at 50.0 µM). The growth inhibition is 37% in assay [3] (setting [7]); 55% in assay [3] (setting [8]); 73.4% (active) in assay [3] (at 50.0 µM); 36% in assay [4] (setting [7]); 37% in assay [4] (setting [8]); 29.3% in assay [4] (at 50.0 µM). In addition, the growth inhibition in assay [5] (setting [7]) was 50%; in assay [5] (setting [8]), 53%; in assay [5] (at 50.0 µM), 89.7% (active); in assay [6] (setting [7]), 8%; in assay [6] (setting [8]), 8%; in assay [6] (at 50.0 µM) it was 83.8% (active).
For the molecule `Cn1cc(/C=C/[N+](=O)[O-])c2ccc(OCc3ccccc3)cc21`, the growth inhibition was 2% in assay [1] (setting [7]); -6% in assay [1] (setting [8]); 4.75% in assay [1] (at 50.0 µM); -3% in assay [2] (setting [7]); -7% in assay [2] (setting [8]); 37% in assay [2] (at 50.0 µM). Moreover, the growth inhibition was 4% in assay [3] (setting [7]); 4% in assay [3] (setting [8]); 10.2% in assay [3] (at 50.0 µM); 10% in assay [4] (setting [7]); 54% in assay [4] (setting [8]); 17.5% in assay [4] (at 50.0 µM). The growth inhibition in assay [5] (setting [7]) was 14%; in assay [5] (setting [8]), 34%; in assay [5] (at 50.0 µM), 76.3% (active); in assay [6] (setting [7]) it was 3%; in assay [6] (setting [8]) it was 11%; in assay [6] (at 50.0 µM), 16.9%.
With `C=CCOc1ccc2c(c1)CC=C1[C@@H]2CC[C@]2(C)C(=N\O)/C(=N/O)C[C@@H]12`, the growth inhibition is 10% in assay [1] (setting [7]); 95% (active) in assay [1] (setting [8]); 98.8% (active) in assay [1] (at 50.0 µM); -7% in assay [2] (setting [7]); 99% (active) in assay [2] (setting [8]); 99.1% (active) in assay [2] (at 50.0 µM). The growth inhibition was -9% in assay [3] (setting [7]); 99% (active) in assay [3] (setting [8]); 99% (active) in assay [3] (at 50.0 µM); -2% in assay [4] (setting [7]); 99% (active) in assay [4] (setting [8]); 98.1% (active) in assay [4] (at 50.0 µM). Also, the growth inhibition in assay [5] (setting [7]) is 1%; in assay [5] (setting [8]) it was 99% (active); in assay [5] (at 50.0 µM), 98.8% (active); in assay [6] (setting [7]) it was 45%; in assay [6] (setting [8]), 99% (active); in assay [6] (at 50.0 µM), 99% (active).
As to `CSc1ccc2c(c1)S[S@@](=O)N2`, the growth inhibition is -5% in assay [1] (setting [7]); 55% in assay [1] (setting [8]); 35.9% in assay [1] (at 50.0 µM); -11% in assay [2] (setting [7]); 61% in assay [2] (setting [8]); 1.45% in assay [2] (at 50.0 µM). The growth inhibition was 9% in assay [3] (setting [7]); 34% in assay [3] (setting [8]); 56.6% in assay [3] (at 50.0 µM); -16% in assay [4] (setting [7]); 33% in assay [4] (setting [8]); 18.3% in assay [4] (at 50.0 µM). The growth inhibition is 5% in assay [5] (setting [7]); 96% (active) in assay [5] (setting [8]); 51.4% in assay [5] (at 50.0 µM); -3% in assay [6] (setting [7]); 38% in assay [6] (setting [8]); 62.5% in assay [6] (at 50.0 µM).

The record behind these values is PubChem BioAssay (NCI).
